High-throughput results as filed in PubChem.
HT1080 IDH1KD tx – HT-1080 IDH1 knockdown cell toxicity (counter line); HT-1080 IDH1 knockdown viability, ATP luminescence, 48 h; Potency, µM (top dose mostly 46.1 µM), inactives show at the highest dose activity, negative = toxicity, hits mostly cytotoxic; 360,000 compounds, 2% hits; AID 686971;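 further: potency means the concentration at half of the fitted maximal effect; 0% = DMSO wells and -100% = cell-free medium wells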
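CellTiter-Glo luminescence after 48 h compound exposure at 37 degrees C of IDH1-knockdown HT-1080 cells in 5% FBS RPMI. %Activity scaled between DMSO wells and cell-free media wells, with curves fitted and assigned curve classes.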
ELG1 DNA repair – ELG1-dependent DNA repair inhibition. Potency, µM (highest dose often 46.1 µM), inactives show at the highest dose activity change, negative = inhibition, usual class: inhibitors. HEK293T ELG1-luciferase reporter, luminescence, 16 h; DNA damage induced by 5-fluorouridine. AID 504467. 330,000 compounds, 2.3% hits; further: potency means the concentration at half of the fitted maximal effect; nearly all actives have a fitted effect of over 55% in size
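Cells (2,000 per well) received 5-fluorouridine plus test compound or DMSO and were incubated 16 hr at 37 °C, 5% CO2. Luciferase activity was read by luminescence 30 min after ONE-Glo addition; signal suppression marked inhibition of damage-induced ELG1 function.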
IL1B secr inh – inflammasome signaling inhibition, IL-1 beta readout; activity change, % at 57.5 µM; 360,000 compounds, 4.7% hits; THP-1 LPS/ATP IL-1B secretion, AlphaLISA, 16 h; stronger effect = lower value; AID 743279; in the data active means activity change below about -50%; inconclusive means mostly about -30% to -49%
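THP-1 cells pretreated 1 hr with compounds (up to 57.5 uM final), then stimulated with LPS (250 ng/mL final) plus ATP (1.25 mM final); secreted IL-1B measured by AlphaLISA after 16 hr, decreased signal indicating inhibition.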
TDP1 cell CPT – growth inhibition of DT40 Tdp1-/-;hTDP1 cells with camptothecin (screen for TDP1 inhibitors); chicken DT40 Tdp1-/-;hTDP1 cells + 20 nM CPT, ATP luminescence, 48 h; Potency, µM (series often up to 46.2 µM), inactives show top-dose activity change, negative = growth inhibition, actives largely listed as inhibitors; 420,000 compounds, 12% hits; AID 686979; further: potency means the concentration at half of the fitted maximal effect; nearly all actives have a fitted effect of over 55% in size
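Chicken DT40 Tdp1-/- cells complemented with human TDP1, 400 cells/well, exposed to compounds plus 20 nM camptothecin for at least 48 h at 37 C; viability read as ATP content by CellTiter-Glo luminescence.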
TDP1 cell noCPT – qHTS for Inhibitors of human tyrosyl-DNA phosphodiesterase 1 (TDP1): qHTS in cells in absence of CPT. DT40 Tdp1-/- hTDP1 cells, no CPT, ATP luminescence, 48 h. Potency, µM (titrated, usually from 46.2 µM), for inactives: at the highest dose activity change, negative = growth inhibition, hits mostly inhibitors. 420,000 compounds, 15% hits. AID 686978, 2013; further: potency means the concentration at half of the fitted maximal effect; nearly all actives have a fitted effect of over 55% in size
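Seeded 400 DT40-hTDP1 cells/well (vehicle DMSO, no 20 nM CPT); pinned compounds; ≥48 hr at 37 °C; CellTiter-Glo luminescence as viability measure.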
HT1080-NT tox – kills 2HG-producing HT-1080-NT fibrosarcoma cells | HT-1080-NT fibrosarcoma viability, CellTiter-Glo ATP luminescence, 48 h | Potency, µM (titrated, usually from 46.1 µM), for the others: top-dose activity, negative = less viability, usual class: cytotoxic | 360,000 compounds, 1.6% hits;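 further: NT is the 2HG producing partner of a matched IDH1 knockdown line; potency means the concentration at half of the fitted maximal effect; 0% = DMSO-treated cells and -100% = media-only wells without cells; nearly all actives have a fitted effect of over 55% in size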
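Compounds were tested in concentration-response format on HT-1080-NT cells for 48 hours at 37 degrees C. Cell viability came from CellTiter-Glo luminescence; curves were classified by r2, response magnitude and activity.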
Numbers without * were called inactive; ? = inconclusive; . = not tested or not shown; [ ] = dose if it differs, or a comment. The list is not random: actives were taken first. Their share in the collection is about 19%. Unless noted, the call rests on the fitted dose curve; in most records, active means well fitted curve in the direction sought with a large enough effect; inconclusive means small, poorly fitted or top-dose-only effect, or another doubt; inactive means no such curve, though single readings can be large; an effect the other way counts as inactive or inconclusive. Unless noted, on the % scale 0 is the no-effect control and ±100 the full control effect.

SMILES	HT1080 IDH1KD tx	ELG1 DNA repair	IL1B secr inh	TDP1 cell CPT	TDP1 cell noCPT	HT1080-NT tox
O=C(O)c1ccccc1-c1ccc(/C=c2\sc3nc4cc(Br)cnc4n3c2=O)o1	-1%	13%	-3	16µM*	18µM*	5%
CN(C)C(=O)c1cccc(-c2cc(NC=O)c3ncc(-c4ccc(F)cc4)n3c2)c1	?	.	82	?	16µM*	?
Cc1cccc(CNc2ncncc2-c2ccccc2C)c1	.	.	.	-24%	-25%	.
COc1ccc(C2=CC(=O)C[C@H](c3ccc(OC)cc3)C2)cc1	2%	-2%	-2	-24%	?	-1%
Cc1cc(=O)[nH]c(N=N/C(=N/Nc2ccc(O)cc2)c2ccccc2)n1	?	-11%	112	5.8µM*	6.5µM*	-19%
CCOC(=O)C1=C(CC)Nc2ccccc2N=C1NC(=O)CCNC(C)=O	0%	-3%	-5	2%	?	-4%
CN(C)C(CNC(=S)Nc1ccc(Cl)cc1)c1cccnc1 (stereo not drawn)	0%	1%	1	-8%	-15%	-2%
Cc1[nH]c(C)c(S(=O)(=O)NCc2ccco2)c1C(=O)N1CCCCC1	9%	3%	13	-1%	7%	6%
CC(C)(C)c1ccc(OCc2ccc(C(=O)N3CCOCC3)o2)cc1	?	?	36	?	26µM*	?
COC(=O)Cn1c(CN2CCN(c3ccccc3F)CC2)nc2c1c(=O)n(C)c(=O)n2C	11%	.	36	5.8µM*	8.2µM*	2%
CN(C)c1ccc(-c2ccnc3c2CC(C)(C(=O)Nc2ccccc2)O3)cc1 (stereo not drawn)	17%	.	0	3%	-22%	7%
Cc1ccc(C(=O)N/N=C\c2ccc(-c3ccc(Cl)c(Cl)c3)o2)cn1	18µM*	-16%	?	?	?	16µM*
O=C(c1csc2ccccc12)N1CCN(c2ccccn2)CC1	-1%	-16%	-29	-1%	?	-3%
O=C1ON=C(c2cccc([N+](=O)[O-])c2)/C1=C/c1ccc(O)cc1	?	?	-100*	12µM*	13µM*	?
Cc1ccc(C(=O)Nc2cccc(S(=O)(=O)N3CCOCC3)c2)cc1[N+](=O)[O-]	-1%	?	-4	12µM*	?	-5%
COc1ccc(-c2cc(=O)oc3c(C)c(O)ccc23)cc1	3%	8.2µM*	24	7.3µM*	3.3µM*	-5%
NS(=O)(=O)c1ccc(NC(=O)c2ccc(F)cc2F)c(NC(=O)c2ccc(F)cc2F)c1	0%	6%	-13	-2%	-18%	4%
Cc1cc(NC(=O)c2ccc3c(c2)OCO3)ccc1NC(=O)c1ccco1	18µM*	?	.	?	?	?
COc1cc(SC)ccc1C(=O)N(CC(=O)Nc1ccccc1Br)Cc1ccco1	-6%	-8%	?	?	?	-16%
COc1cc(=O)n2c(c1C(=O)N(C)Cc1nonc1C)CCN(Cc1cccc3ccccc13)CC2	.	.	.	25%[9.04 µM]	?	.
CSc1ccc(S(=O)(=O)N2CCC(C(=O)NCCN3CCOCC3)CC2)cc1	1%	3%	-8	-16%	-4%	-2%
O=c1cc(Cl)c(-c2ccccc2)nn1Cc1ccc(Cl)cc1	-14%	17%	-27	-24%	?	-5%
CC(C)(C)C(=O)NC(=S)Nc1sc2c(c1C#N)CCCCC2	-24%	?	-3	?	23µM*	-20%
CC(C)(COC(=O)c1ccccc1)N1CC2CCC(C1)O2	-2%	.	23	6%	-4%	9%
COCC(=O)Nc1cc(Cl)ccc1C	-20%	-11%	13	19%	3%	-5%
SMILES	HT1080 IDH1KD tx	ELG1 DNA repair	IL1B secr inh	TDP1 cell CPT	TDP1 cell noCPT	HT1080-NT tox
C=CCn1c(SCC(=O)NCC2CCCO2)nc2scc(-c3ccccc3)c2c1=O (stereo not drawn)	-4%	-21%	-6	26µM*	?	8%
CCCCOc1ccc(C2CCC(C(C)=O)C(C)C2)cc1 (stereo not drawn)	-5%	?	-4	?	23µM*	1%
COc1cccc(C(O)c2nc(-c3cccc(C(C)C)c3)cs2)c1 (stereo not drawn)	?	.	0	?	?	-21%
CC1(C(=O)NS(=O)(=O)C2CC2)CCN(C(=O)c2cc3ccccc3s2)C1 (stereo not drawn)	14%	.	-7	-3%	23%	2%
COc1cccc(CN2C(=O)NC(C)(C3CCN(Cc4ccc(C)o4)CC3)C2=O)c1OC (stereo not drawn)	.	.	.	-5%	-5%	.
COc1cc(C(=O)NC(C)c2cc(C)ccc2C)ccc1OCC(=O)N1CCOCC1 (stereo not drawn)	-7%	4%	0	-22%	-28%	6%
CN1/C(=C\C(=O)COC(=O)Cn2nnc(-c3ccccc3)n2)C(C)(C)c2ccccc21	?	-3%	8	4.1µM*	3.7µM*	-18%
c1ccc(-c2ccccc2OCCCN2CCCCC2)cc1	-15%	-28%	-15	16µM*	15µM*	-8%
C[C@H](O)[C@@H]1CN2CCc3c([nH]c4ccccc34)[C@@H]2C[C@@H]1N(C)C(=O)Nc1ccccc1	5%	.	-28	?	?	-19%
O=C(Nc1ccc(NC(=O)c2cccc([N+](=O)[O-])c2)cc1)c1cccc([N+](=O)[O-])c1	-3%	?	-4	-1%	-37%	-5%
CCCC(C)C(=O)Nc1ncc(S(=O)(=O)c2ccc([N+](=O)[O-])cc2)s1 (stereo not drawn)	-14%	?	53	15µM*	?	-8%
COc1ccc(-c2cc(-c3c(O)c(OC)c4occc4c3OC)[nH]n2)cc1	?	-5%	?	5.8µM*	5.8µM*	?
Cc1cc(C)c2sc(N(Cc3cccnc3)C(=O)CCS(=O)(=O)c3ccccc3)nc2c1	.	.	.	4.1µM*	2.9µM*	.
Cc1nn(S(=O)(=O)c2ccc(C(C)(C)C)cc2)c(C)c1S(=O)(=O)N1CCCCCC1	.	.	.	-5%	-7%	.
CCCc1nn(-c2cc(Cl)ccc2OC)c2c1C(=O)CCC2	1%	0%	-6	?	?	0%
CC(C)(C)c1cc(NC(=O)c2c(F)cccc2Cl)n(-c2ccccc2)n1	2%	0%	-21	?	?	-6%
